We go through 40 compounds from PubChem BioAssay.

A number with no mark means an inactive call. How the calls were made is not given here.

Sequence of Pantothenate synthetase (Mycobacterium tuberculosis (strain ATCC 25618 / H37Rv)) (P9WIL5 whole entry, looked up): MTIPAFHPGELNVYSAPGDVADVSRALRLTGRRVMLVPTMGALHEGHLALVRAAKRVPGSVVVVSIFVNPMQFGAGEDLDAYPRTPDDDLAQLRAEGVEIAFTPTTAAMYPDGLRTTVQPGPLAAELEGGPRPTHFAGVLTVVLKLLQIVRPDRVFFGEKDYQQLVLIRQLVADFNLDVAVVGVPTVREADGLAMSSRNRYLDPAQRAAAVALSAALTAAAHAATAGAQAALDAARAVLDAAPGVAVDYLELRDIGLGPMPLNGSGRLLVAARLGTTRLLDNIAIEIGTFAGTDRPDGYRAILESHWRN

This test concerns the target Pantothenate synthetase (Mycobacterium tuberculosis (strain ATCC 25618 / H37Rv)) (UniProt P9WIL5). Description: Recombinant Mtb pantothenate synthetase (PanC) inhibitors, coupled enzyme, confirmatory (AID 375).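 Further: 0% = full reaction with vehicle and 100% = no enzyme background.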 Conditions: coupled enzyme assay; at 10 µM, hits give high values.
A word on the inhibition: it is how much of the control response was suppressed. `COc1ccc(C)cc1NC(=O)CSc1nnnn1Cc1ccccc1`: the inhibition was 2%. The result for `CCOC(=O)CSc1nc2cc(C(=O)N3CCC(C(N)=O)CC3)ccc2c(=O)n1-c1ccccc1` reads 0%. In the case of `COCCn1nnnc1C(c1cccs1)N1CCN(c2cc(C)ccc2C)CC1` (stereo not given), the inhibition is 0%.

`CCOc1ccc(Nc2nc(Cc3nnc(SCC(N)=O)o3)cs2)cc1`: the inhibition is 0%. `Cc1nc(-c2ccc(NC(=O)c3cccs3)cc2)cs1`: the inhibition was 0%. Regarding `CN1CCN(S(=O)(=O)c2ccc(NC(=O)c3ccc(F)cc3)cc2)CC1`, the inhibition was 0%.

As to `Cn1c(=O)[nH]c2cc3ccccc3cc21`, the inhibition was 0%. Consider `CC(=O)Nc1nc2c(c3c1c(=O)oc1ccccc13)CC(C)CC2` (stereo not given), for which the inhibition was 0%. The result for `CC(C)(C)n1ncc2c(=O)n(CC(=O)NCc3ccco3)cnc21` reads 11%.

Take `COC(=O)c1c(NC(=O)c2ccc(S(=O)(=O)N3CCOCC3)cc2)sc2c1CCN(C)C2`: the inhibition was 0%. Take `COCCCNC(=O)C1CCCN(C(=O)Nc2ccc(OC)cc2)C1` (stereo not given): the inhibition was 2%. The result for `CCCCOc1ccc(-c2nnn(C(C)(C)C(=O)OC)n2)cc1` reads 5%; that for `O=C(Nc1cccc(O)c1)c1ccccc1`, 0%; that for `C=C(C)Cn1c(CCNC(=O)CC)nc2ccccc21`, 0%. On to `CCOc1cccc(-n2nnnc2-c2ccc(OC)cc2)c1`, for which the inhibition is 9%.

Take `O=C(CN1CCSCC1)N1CCc2[nH]c3ccc(Br)cc3c2C1`: the inhibition was 0%. The result for `O=C(CSc1nnc2scc(-c3ccccc3)n12)N1CCN(Cc2ccccc2)CC1` reads 6%.

Consider `COC(=O)c1sc2ccccc2c1NC(=O)c1cccs1`, for which the inhibition is 2%. `COc1ccc(C2CC(c3cccs3)n3nc(N)nc3N2)cc1` (stereo not given): the inhibition is 0%. The figure for `Cc1cc(C(=O)Nc2c(F)cc(F)cc2Br)no1` is 0%; for `Cn1c(=O)[nH]c(=O)c2c1nc(N1CCCCCC1)n2CCCSc1nc2ccccc2o1` it is 8%. The figure for `COC(=O)CSc1nc2sc3c(c2c(=O)n1C1CCCCC1)CCN(C)C3` is 0%; for `CCOc1cc(C2C(C#N)=C(N)Oc3n[nH]c(CC)c32)ccc1OCCN1CCOCC1` (stereo not given) it is 0%; for `CC(=Nc1cccc(O)c1)c1sc2ccccc2c1O` it is 0%. The figure for `CC(NC(=O)C1CC1)C(c1cccs1)N1CCN(c2ccccc2)CC1` (stereo not given) is 0%.

On to `CCCCOc1ccc(C(=O)Nc2ccc(N3CCN(C(=O)C(C)C)CC3)cc2)cc1`, for which the inhibition is 6%. For `CC(=O)Nc1nc(C)c(-c2csc(Nc3ccc(O)cc3)n2)s1`, the inhibition was 0%. The figure for `Cc1c(N=C2SCC(=O)N2c2c(C)n(C)n(-c3ccccc3)c2=O)c(=O)n(-c2ccccc2)n1C` is 3%. The figure for `CCCCN(CC)CCNC(=O)c1cc2c(C)nc3ccccc3c2o1` is 10%; for `O=C1CSC(=Nc2ccc(O)cc2)N1c1ccc(O)cc1` it is 0%.

`Cc1cc(C)c2cc(CN(CC3CCCO3)C(=O)NC3CCCCC3)c(=O)[nH]c2c1` (stereo not given): the inhibition is 0%.

As for `COC(=O)c1nc2n(n1)C(c1ccc(OC)c(OC)c1)C(C(=O)OC1CCCCC1)=C(C)N2` (stereo not given), the inhibition is 0%. On to `CC1Cc2nc(SCC(=O)Nc3ccc(F)cc3F)n(C)c(=O)c2S1` (stereo not given), for which the inhibition was 0%. As to `CN(CC(=O)N1CCCCC1)S(=O)(=O)c1cccc2cccnc12`, the inhibition was 0%. The figure for `CCCCOc1ccc(-c2nnn(CC(=O)Nc3ncc(CC(=O)OCC)s3)n2)cc1` is 2%.

`COc1ccc(C(=O)Nc2ccccc2C(=O)NCCN2CCOCC2)cc1`: the inhibition was 0%. The result for `COC(=O)CCC(=O)Nc1ccc(OC)cc1` reads 0%; that for `Cc1c(C(=O)OCC(C)(C)CN(C)C)oc2ccccc12`, 1%. The result for `Cc1ccc(C2C3CN(C(C)C)CC=C3C(C#N)=C(N)C2(C#N)C#N)cc1` (stereo not given) reads 0%; that for `O=C(CSc1nc2ccccc2n1CC(=O)N1CCCC1)Nc1nccs1`, 0%.
